Sampled rows, rich in hits. Any-hit rate of the full collection: about 5.9%.
PRMT1 FP inh = PRMT1 methyltransferase inhibitors, primary screen, biochemical, fluorescence polarization; Protein arginine N-methyltransferase 1 (Homo sapiens), Q99873; inhibition, % at 2.79 µM; AID 652257, 2013; hit rate 1.3% among 370,000; recombinant PRMT1, activity-based probe fluorescence polarization;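 active = inhibition above about 21% made by adding two undisclosed values, limit read from the data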
ABHD5 PLIN5 PPI = ABHD5-PLIN5 interaction inhibitors, primary screen, cell lysate, split luciferase complementation, luminescence; Split G. princeps luciferase complementation, 4 h; inhibition, % at 4 µM; hit rate 0.78% among 360,000; AID 602281, 2012;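 active = inhibition above the mean inhibition across every tested compound plus 3 SD, cut at about 22% in these data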
LANA-H2B inh = blockers of LANA interaction with H2A/H2B – biochemical, FP readout, HTS, primary screen. Protein LANA1 (Human herpesvirus 8 type P (isolate GK18)), Q9QR71. cell-free LANA-H2A/H2B peptide, fluorescence polarization. inhibition, % (concentration not given with the values). hit rate 0.6% among 320,000; in the data active = inhibition mostly above about 10%, no sharp cut-off; inactive = mostly below about 6.7%
ALR H2O2 inh = inhibitors of human ALR sulfhydryl oxidase, primary screen, biochemical, H2O2 detection, HRP-luminol luminescence, single point; FAD-linked sulfhydryl oxidase ALR (Homo sapiens), P55789; purified ALR, DTT oxidation; inhibition, % (test concentration not listed); hit rate 3.8% among 290,000; AID 485317, 2010;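 active = mean replicate inhibition above about 79%, with every replicate also reaching it, limit read from the data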
Target sequence (P55789 whole entry, looked up): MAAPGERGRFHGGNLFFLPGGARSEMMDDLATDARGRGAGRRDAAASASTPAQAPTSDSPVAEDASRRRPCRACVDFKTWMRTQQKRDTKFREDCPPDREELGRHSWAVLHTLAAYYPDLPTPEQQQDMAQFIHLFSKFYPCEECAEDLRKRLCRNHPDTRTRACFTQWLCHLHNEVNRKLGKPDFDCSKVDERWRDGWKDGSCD
rCAG RNA binder = binders of r(CAG) RNA repeats, primary screen, biochemical, fluorescence. inhibition, % at 3 µM. AID 651821, 2012. hit rate 1.3% among 370,000. r(CAG) RNA repeat, TO-PRO-1 dye displacement fluorescence;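 active = inhibition above the plate cutoff, the mean of all test compounds on that plate plus 3 SD, cut at about 35% in these data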;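 note: higher means more dye released from RNA so lower well fluorescence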
Rtt109 HAT inh = inhibitors of C. albicans Rtt109/Vps75 HAT, primary screen, biochemical, ThioGlo CoA-SH fluorescence, plate reader | hit rate 0.16% among 330,000 | purified Rtt109/Vps75, 4 h | AID 540336, 2011 | inhibition, % at 34.9 µM | Histone acetyltransferase RTT109 (Candida albicans (strain SC5314 / ATCC MYA-2876)), …;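 active = inhibition of at least 50% in every replicate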
Numbers stand for hits; n = inactive; u = inconclusive; x = no result shown; ! = a repeat was not active.

SMILES	PRMT1 FP inh	ABHD5 PLIN5 PPI	LANA-H2B inh	ALR H2O2 inh	rCAG RNA binder	Rtt109 HAT inh
CCOC(=O)/C(=N\Nc1ccccc1Cl)N1CCN(C)CC1	n	n	n	98	n	n
CCOc1cc2c(cc1OCC)C(C(=O)O)C(c1cc(Br)c(O)c(OC)c1)N(C)C2=O (stereo not given)	n	n	15	n	n	n
CCCCNC(=O)C(NC(=O)c1cccs1)C(=O)c1ccccc1 (stereo not given)	n	n	x	x	n	x
Cc1ccc(-c2cnc(SCCNC(=O)c3ccco3)[nH]2)cc1	n	n	n	93.6	n	n
C=CCc1c(C)nc(-c2ccccc2)nc1Nc1ccc(O)cc1	n	n	n	99	n	n
S=C(NCCCN1CCOCC1)N1CCN(c2ccccc2)CC1	n	n	n	98	n	n
N#CC(C#SN)=C1CCCCC1	24	n	n	n	n	n
COc1cc(/C=N/Nc2nc(N3CCCC3)nc(N3CCCC3)n2)ccc1O	n	n	n	99.4	n	n
CCOC(=O)N1CCN(C(=O)C[C@H]2C[C@@]3(C(=O)OC)C(=C[C@H](C(C)(C)C)O[C@@H]3C)N(Cc3ccccc3)C2=O)CC1	n	x	x	x	n	x
CCOC(=O)N1CCN(C(=O)c2cccc(-n3c(=S)[nH]c4cc(Cl)ccc4c3=O)c2)CC1	n	n	n	79	n	n
Cc1ccc(NC(=O)CN2CCN(S(=O)(=O)c3ccc4c(c3)OCCO4)CC2)c(C)c1	n	n	x	x	n	x
CCN(CC)c1ccc(C2=NNC(=O)CC2C)cc1[N+](=O)[O-] (stereo not given)	n	n	20	n	n	n
CC(C)N(C(=S)NC1CC2CCC1C2)c1ccccc1 (stereo not given)	n	n	n	n	n	x
CCCCCNC(=O)C(c1cccc2ccccc12)n1c(=O)c(-c2cc3ccccc3[nH]2)nc2ccccc21 (stereo not given)	n	n	x	x	n	x
CSc1cccc(CNC(=O)C2CCC(=O)N(CC3CCCCC3)C2)c1 (stereo not given)	n	n	n	n	n	n
COc1ccc(SC[C@H](Cc2ccccc2)N2CC[C@@H](C(C)(C)C)CCC2=O)cc1	n	n	n	99	n	n
COc1ccc2[nH]c3c(=S)nc[nH]c3c2c1	n	n	n	99	n	n
O=C(O)CCc1[nH]c2ccccc2c1Sc1ccccc1	n	n	n	99.4	n	n
CC1=C(C(=O)N(C)C)CC(CC(=O)NCCCCc2ccccc2)C(=O)N1Cc1ccccc1 (stereo not given)	n	n	x	x	n	x
COc1ccccc1/C=C1/C(=O)N(c2ccccc2)N=C1C	n	n	n	n	n	x
O=S1(=O)N[C@@H](Cc2ccccc2)COc2cc(N3CCN(Cc4ccccc4F)CC3)ccc21	n	n	x	x	n	x
COc1ccc(CN2C(=O)N3Cc4ccccc4C3CS2(=O)=O)cc1 (stereo not given)	n	x	x	x	n	x
COc1cc(/C=N/Nc2ccc(C(=O)O)cc2)ccc1O	n	n	n	99	n	n
CCc1ccc(S(=O)(=O)/N=C2/C=C(Sc3ncn[nH]3)C(=O)c3ccccc32)cc1	x	32.3	n	n	x	u
CC(Nc1ccc2c(c1)OCCO2)C(=O)Nc1ccc2c(c1)OCO2 (stereo not given)	n	n	n	96	n	n
SMILES	PRMT1 FP inh	ABHD5 PLIN5 PPI	LANA-H2B inh	ALR H2O2 inh	rCAG RNA binder	Rtt109 HAT inh
O=C(Cn1nnc(-c2ccc(F)cc2)n1)Nc1cccc(S(=O)(=O)N2CCCC2)c1	n	n	n	n	n	n
CCOC(=O)c1ccc(NC(=O)c2cc(S(=O)(=O)N3CCOCC3)cn2C)cc1	n	n	n	n	n	n
COc1ccc(C(=O)OCCCN(C)C2CN(Cc3cn(Cc4ccccc4F)nn3)S(=O)(=O)C2)cc1OC (stereo not given)	n	x	x	x	n	x
C=CC[C@@H](CC(=O)N[C@@H](CO)Cc1ccccc1)C(=O)N[C@H](COC(=O)[C@@H](CC=C)CC(=O)OC(C)(C)C)Cc1c[nH]c2ccccc12	n	n	n	n	n	n
CCCc1cc(=O)oc2cc(OCC(=O)NCCN3CCOCC3)c(Cl)cc12	n	n	x	x	n	x
Cn1c(NCCc2ccncc2)nc2cc(-c3cccc(C(F)(F)F)c3)sc2c1=O	n	n	x	x	n	x
COc1ccc(Cn2ccc3ccc(-c4ccc5ccn(C(=O)C6CCC6)c5c4)cc32)cc1	n	x	x	x	n	x

Screens as filed in PubChem BioAssay.
